Screening data (PubChem BioAssay)
FH mod – Identification of activators of human fumarate hydratase by quantitative high-throughput screening; FH coupled MDH/diaphorase resazurin fluorescence, 15 min; Potency, µM (doses to about 79.9 µM), without a hit: at the highest dose activity change, negative = inhibition, actives largely listed as inhibitors; 54,000 tested, 0.22% active; note: % is set by controls: 0 for no effect and ±100 for the full control effect; the screen sought activators but most active calls are inhibition curves; nearly all actives have a fitted effect of over 45% in size
NTMT1 inhibitor – blocks human N-terminal methyltransferase 1 activity. Q9BV86. NTMT1 MTase-Glo SAH luminescence, purified enzyme. Potency, µM (highest dose often 114 µM), for the others: at the highest dose activity change, negative = inhibition, hits mostly inhibitors. 59,000 tested, 2.5% active. AID 1645870;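 note: plate controls were DMSO vehicle for no effect and no enzyme for full effect; nearly all actives have a fitted effect of over 65% in size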
GALC G270D up – raises human GALC G270D mutant activity in cells; P54803; 145M-Twi-hGALC-G270D cells (Twitcher mouse brain line with human GALC G270D), HMU-beta-Gal fluorescence, 48 h; Potency, µM (top dose mostly 57.5 µM), actives largely listed as activators; 45,000 tested, 0.1% active; AID 1159614; note: 0% is about no effect; nearly all actives have a fitted effect of over 65% in size
Target sequence (P54803 whole entry G286D): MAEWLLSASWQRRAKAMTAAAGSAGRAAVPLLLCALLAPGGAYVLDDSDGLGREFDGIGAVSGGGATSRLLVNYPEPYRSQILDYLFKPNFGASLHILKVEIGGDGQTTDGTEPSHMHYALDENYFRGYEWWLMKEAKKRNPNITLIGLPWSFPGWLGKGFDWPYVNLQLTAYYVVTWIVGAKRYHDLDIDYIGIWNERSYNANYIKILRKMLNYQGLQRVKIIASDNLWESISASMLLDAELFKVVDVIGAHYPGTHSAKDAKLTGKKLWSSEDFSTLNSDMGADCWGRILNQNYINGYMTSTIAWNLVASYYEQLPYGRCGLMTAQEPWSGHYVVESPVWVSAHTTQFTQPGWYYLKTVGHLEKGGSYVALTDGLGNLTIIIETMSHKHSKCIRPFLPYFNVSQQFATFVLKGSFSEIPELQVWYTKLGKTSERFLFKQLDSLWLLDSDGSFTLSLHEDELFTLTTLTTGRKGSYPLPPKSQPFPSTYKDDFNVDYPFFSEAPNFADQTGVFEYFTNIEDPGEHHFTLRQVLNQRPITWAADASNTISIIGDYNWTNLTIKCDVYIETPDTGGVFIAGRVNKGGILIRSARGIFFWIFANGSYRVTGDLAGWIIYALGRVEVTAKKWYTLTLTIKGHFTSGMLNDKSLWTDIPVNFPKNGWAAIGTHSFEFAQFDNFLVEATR
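Brain-derived Twitcher mouse 145M-Twi cells stably expressing human GALC-G270D or wild-type GALC, treated live, then residual GALC activity read by fluorescence of HMU-b-Gal substrate (0.1 mM final) in citrate-phosphate buffer pH 5.2 with sodium taurocholate. Signal increase indicates enhancement.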
Numbers without * were called inactive; i = inactive; ? = inconclusive; nt = no result given; ! = not active in a repeat; [ ] = another dose, or the depositor's remark. Only a selection was taken, and hits are over-represented in it overall. Calls come from the whole dose curve; as a rule, active = well fitted curve in the direction sought with a large enough effect; inconclusive = small, poorly fitted or top-dose-only effect, or another doubt; inactive = no such curve, though single readings can be large; an effect the other way counts as inactive or inconclusive. Potency is the fitted concentration of half-maximal effect.

SMILES	FH mod	NTMT1 inhibitor	GALC G270D up
C[N+](C)(C)CCOC(=O)CBr	-22%[53.3 µM]	nt	nt
C[C@@H]1[C@H](O)[C@@H](C)/C=C/C=C/CC/C=C/C=C/C=C/C=C/[C@H](O[C@H]2O[C@@H](C)[C@H](O)[C@@H](N)[C@H]2O)C[C@@H]2O[C@](O)(C[C@@H](O)[C@H](O)CC[C@@H](O)C[C@@H](O)C[C@@H](O)CC(=O)O[C@H]1C)C[C@H](O)[C@H]2C(=O)O	1%[53.3 µM]	-8%[29.8 µM]	nt
COc1ccccc1CN[C@H]1C2CCN(CC2)[C@H]1C(c1ccccc1)c1ccccc1	8%	3%[57.5 µM]	nt
C/C=C1/CN2CC[C@]34C(=Nc5ccccc53)[C@@H]2C[C@@H]1[C@H]4C(=O)OC	4%[53.3 µM]	9%[29.8 µM]	nt
CC(C)(O)/C=C/C(=O)[C@](C)(O)[C@H]1[C@H](O)C[C@@]2(C)[C@@H]3CC=C4[C@@H](C=C(O)C(=O)C4(C)C)[C@]3(C)C(=O)C[C@]12C	13%[13.5 µM]	11%[29.8 µM]	nt
CC(=O)[O][Hg][c]1ccccc1	-11%[53.3 µM]	2.8µM*	i
Cc1[nH]nc2ccc(-c3cncc(OC[C@@H](N)Cc4c[nH]c5ccccc45)c3)cc12	2%	40µM*!	nt
O=P1(N(CCCl)CCCl)NCCCO1 (stereo not given)	5%[53.3 µM]	35µM*!	i
O=S(=O)(O)C(F)(F)C(F)(F)C(F)(F)C(F)(F)C(F)(F)C(F)(F)C(F)(F)C(F)(F)F	?	22µM*	i
C/C=C(\C)C(=O)OC1CC2C(CC=C3CC(OC4CC(OC)C(OC5CC(OC)C(OC6CC(OC)C(OC7CC(OC)C(O)C(C)O7)C(C)O6)C(C)O5)C(C)O4)CCC32C)C2(O)CCC(C(C)=O)C12C (stereo not given)	0%[20.6 µM]	12%[12.6 µM]	nt
O=C(Nc1ccc(OC(F)(F)F)cc1)c1cccn(Cc2ccccc2Cl)c1=O	-13%	-4%	i
CCC1NC(=O)C2C(Cl)C(Cl)CN2C(=O)C(CC)NC(=O)CC(c2ccccc2)NC(=O)C(CO)NC1=O (stereo not given)	-6%[53.3 µM]	-3%[29.8 µM]	nt
COC1CC(=O)C23C(=O)NC(CC(C)C)C2C(C)=C(C)C(OO)C3/C=C(\C)CCC(O)C1O (stereo not given)	-1%[53.3 µM]	9%[29.8 µM]	nt
CCOc1ccc(CCNC(=O)c2cc3cccnc3n2Cc2cccc(C)n2)cc1OCC	nt	3%	nt
C/C=C(\C)C(=O)OC1C2C3(C)CCC(OC4CC(OC)C(OC5OC(C)C(O)C(OC)C5O)C(C)O4)CC3CCC23OC32CCC(C(C)=O)C2(C)C1OC(=O)/C(C)=C/C (stereo not given)	4%[20.6 µM]	11%[12.6 µM]	nt
CO[C@H]1CCC(O[C@H]2C[C@H]([C@]3(C)CC[C@]4(C[C@H](O)[C@@H](C)[C@@H]([C@@H](C)/C=C(\C)C(=O)[C@H](C)C[C@H](C)C(=O)O)O4)O3)O[C@]3(O[C@@H]([C@H]4O[C@@](O)(CO)[C@H](C)C[C@@H]4C)C[C@@H]3C)[C@@H]2C)O[C@@H]1C (stereo not given in full)	nt	19%	nt
C[C@@]1(C(=O)O)CC[C@]2(C)CC[C@]3(C)C4=CC(=O)c5cc(O)c(O)cc5[C@]4(C)CC[C@@]3(C)[C@@H]2C1	-4%[53.3 µM]	8%[29.8 µM]	nt
CC(C)[N+](C)(CCC(C(N)=O)(c1ccccc1)c1ccccc1)C(C)C	0%[53.3 µM]	40µM*	i
CCOc1ccc(CCNC(=O)c2cc3ccncc3n2Cc2cccc(C)c2)cc1OCC	nt	-1%	nt
Cc1cc(C)cc(OCC(=O)Nc2ccc(-c3nc4ccccc4s3)cc2)c1	1%	12%	40µM*
C[C@@H]1CC[C@@]2(OC1)O[C@H]1C[C@H]3[C@@H]4CC=C5C[C@@H](O[C@@H]6O[C@H](CO)[C@@H](O[C@@H]7O[C@@H](C)[C@H](O)[C@@H](O)[C@@H]7O)[C@H](O)[C@@H]6O[C@@H]6O[C@@H](C)[C@H](O)[C@@H](O)[C@@H]6O)CC[C@]5(C)[C@@H]4CC[C@]3(C)[C@@H]1[C@H]2C	-1%[53.3 µM]	-7%[57.5 µM]	nt
NC(=O)CI	25µM*	nt	nt
COC(=O)CC1CC2(C(=O)c3c(O)cccc3C2(O)C(=O)OC)C(C)O1 (stereo not given)	12%[53.3 µM]	8%[29.8 µM]	nt
CCN(CC)C(C)C(=O)c1ccccc1 (stereo not given)	-2%[53.3 µM]	23%[57.5 µM]	i
Cc1cc(C)cc(OCC(=O)Nc2ccc(Cl)cc2C(=O)c2ccccc2)c1	-6%	-5%	i
SMILES	FH mod	NTMT1 inhibitor	GALC G270D up
CCOC(=O)CC(SP(=S)(OC)OC)C(=O)OCC (stereo not given)	2%[53.3 µM]	32µM*!	i
CN(C)[C@@H]1C(=O)C(C(N)=O)=C(O)[C@@]2(O)C(=O)C3=C(O)c4c(O)cccc4[C@@](C)(O)[C@H]3[C@H](O)[C@@H]12	-1%[53.3 µM]	79µM*	nt
COC(=O)C12C(=O)C(C)(O)C(=O)C1(C)C(C)=CC1C34CCC(OC3=O)C(C)(C)C4CCC12C (stereo not given)	0%[53.3 µM]	-4%[29.8 µM]	nt
CC(C)(C)[C@]1(O)C[C@@H]2OC(=O)C[C@@]23C(=O)O[C@@H]2OC(=O)[C@@H](O)[C@]213	13%[53.3 µM]	-2%[29.8 µM]	nt
CC(N)Cc1c[nH]c2ccccc12 (stereo not given)	25%	4%[57.5 µM]	nt
C=C[C@H]1CN2CCC1C[C@H]2[C@H](O)c1ccnc2ccccc12 (stereo not given in full)	2%	-22%[57.5 µM]	nt
C[C@H](N)C(=O)c1ccccc1	10%[162 µM]	112µM*	i
COc1cc(N2CCN(C)CC2)ccc1N	0%	-7%[57.5 µM]	nt
O=C(O)C(=O)c1cn(Cc2ccccc2)c2ccc(-c3ccc(OC(F)(F)F)cc3)cc12	-13%	40µM*!	nt
C[C@H]1[C@H](O)[C@@H](C)/C=C/C=C/CC/C=C/C=C/C=C/C=C/[C@H](O[C@@H]2O[C@H](C)[C@@H](O)[C@H](N)[C@@H]2O)C[C@@H]2O[C@](O)(C[C@@H](O)[C@H](O)CC[C@@H](O)C[C@@H](O)C[C@@H](O)CC(=O)O[C@H]1C)C[C@H](O)[C@H]2C(=O)O	nt	-28%	nt
Nc1ccc(N=Nc2ccccc2)cc1	?	126µM*	i
CC1=C(O)C(=O)C=C2C1=CC=C1[C@@]2(C)CC[C@@]2(C)[C@@H]3C[C@](C)(C(=O)O)CC[C@]3(C)CC[C@]12C	?	16µM*!	nt
C[N+](C)(C)CCOC(=O)C(O)(c1ccccc1)c1ccccc1	3%[53.3 µM]	16µM*	i
O=C(O)COc1ccccc1	-3%[53.3 µM]	25%[57.5 µM]	i
Cc1cccc(C)c1OP(=O)(OCc1c(-c2ccccc2)no[n+]1[O-])Oc1c(C)cccc1C	nt	5%	nt
CCOc1ccc(CCNC(=O)c2cc3ccccc3n2Cc2ccccn2)cc1OCC	nt	19%	nt
COC1CC(OC2CCC3(C)C(CCC4C3CCC3(C)C(C5=CC(=O)OC5)C(OC(C)=O)CC43O)C2)OC(C)C1OC1OC(CO)C(O)C(O)C1O (stereo not given)	1%[20.6 µM]	3%[12.6 µM]	nt
CCN(CC)C(=O)[C@@H]1C=C2c3cccc4[nH]cc(c34)C[C@H]2N(C)C1	-10%[162 µM]	56µM*	i
OCCCCC#Cc1cncc(OC[C@@H]2CCN2)c1	14%	-6%[57.5 µM]	nt
C=C(C)[C@@H]1CCC(C)=C[C@H]1c1c(O)cc(CCCCC)cc1O	?	8%	nt
